Data from PubChem BioAssay AID2158 (National Center for Advancing Translational Sciences (NCATS), 2009).
Where “and” joins values, the source holds several entries; their conditions need not be identical. Identical values can stand only once. Records with an inconclusive call do not appear. A structure can be active in one record and inactive in another. Calls of active or inactive are those of the source. The call rests on the fitted dose curve; in most records, active means well fitted inhibition curve with a large enough effect; inconclusive means small, poorly fitted or top-dose-only effect; inactive means no such curve, though single readings can be large or run the other way.

target: Cruzipain (Trypanosoma cruzi) (UniProt P25779); assay: Confirmation qHTS Assay for Inhibitors of Cruzain; settings: purified cruzain, Z-FR-AMC fluorescence, 0.01% Triton; further: nearly all actives have a fitted effect of over 40% in size;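 on Activity change, negative = inhibition: plate controls were uninhibited enzyme control for no effect and buffer wells lacking enzyme for full effect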
Sequence (P25779 123-467 limits assumed): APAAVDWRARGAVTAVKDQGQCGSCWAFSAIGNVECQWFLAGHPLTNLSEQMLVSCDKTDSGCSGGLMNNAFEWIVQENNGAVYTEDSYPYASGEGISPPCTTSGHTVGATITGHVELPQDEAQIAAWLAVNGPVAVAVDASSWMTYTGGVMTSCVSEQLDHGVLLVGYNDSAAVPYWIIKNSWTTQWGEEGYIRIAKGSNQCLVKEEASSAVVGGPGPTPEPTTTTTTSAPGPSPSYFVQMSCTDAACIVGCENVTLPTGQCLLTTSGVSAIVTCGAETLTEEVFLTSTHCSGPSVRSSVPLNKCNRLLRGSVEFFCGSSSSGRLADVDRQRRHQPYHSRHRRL
In short: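 Reaction progress from the 60 s rise in AMC fluorescence (ex 360, em 450 nm) after adding 2 uM Z-FR-AMC. Before this, 1.5 nM cruzain sat 15 min at room temperature with compound in pH 5.5 acetate buffer with 5 mM DTT and 0.01% Triton X-100.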
Potency means the concentration at half of the fitted maximal effect.

Potency, active:
CCC(C(=O)NC1CCCCC1)n1c(SCc2ccc(F)cc2)nc2ccncc21 (stereo not given) 4.47 µM, Cc1cc(OCCCn2c(CCNC(=O)C3CCCCC3)nc3ccccc32)ccc1Cl 1.12 µM, O=C(CNC(=O)c1ccccc1)OC(C(=O)Nc1cc(C(F)(F)F)ccc1Cl)c1ccccc1 (stereo not given) 5.01 µM, N#Cc1nc(NCC2CC2)nc(Nc2ccccc2)n1 0.891 µM, O=C(Cc1ccccc1)NCC(=O)OCC(=O)c1cccc2ccccc12 25.1 µM, S=C(NC1CCCCC1)N(CCc1nc2ccccc2[nH]1)C1CCCC1 0.631 µM, O=C(CNC(=O)C1CCCCC1)OCC(=O)c1ccc(F)cc1 2.51 µM, N#Cc1c(N2CCOCC2)nc(-c2ccco2)c2c1CCCC2 3.98 µM, N#Cc1nc(NC2CCCC2)c2ncn(-c3cc(F)cc(F)c3)c2n1 0.316 µM, COc1ccccc1C(=O)NCC(=O)OCC(=O)c1cccc2ccccc12 31.6 µM, COc1cc(NC(=O)C(OC(=O)CNC(=O)c2ccccc2)c2ccccc2)cc(C(F)(F)F)c1 (stereo not given) 31.6 µM

Activity change, negative = inhibition, inactive:
Clc1ccccc1-c1nn2c(-c3cc(-c4ccccc4)n[nH]3)nnc2s1 -2.56%, CCCCNC(=O)Cn1c(SCc2cccc(F)c2)nc2ccncc21 -27.5%, O=C(Nc1ccccc1)c1ccc(-n2nncc2-c2ccccc2)cc1 -11.6%, NNC(=O)C(C(=O)OCc1ccccc1)c1ccccc1 (stereo not given) -1.2%, COc1cc(-c2nn3c(-c4cc(-c5ccccc5)n[nH]4)nnc3s2)cc(OC)c1OC -7.01%, O=C(CNC(=O)c1ccccc1)OC(C(=O)Nc1cc(C(F)(F)F)ccc1Cl)c1ccccc1 (stereo not given) -10.9% and -27.8%, COc1ccccc1-c1nn2c(-c3cc(-c4ccccc4)n[nH]3)nnc2s1 -18.8%, Cc1ccc(COc2ccc3oc(-c4ccccc4)c(C(=O)O)c3c2)cc1 -34.5%, CC(C)(C)OC(=O)Cc1nnc(-c2cc3ccccc3[nH]2)s1 -10.9%, CC(C)(C)OC(=O)NCc1nnc(-c2nc3ccccc3[nH]2)o1 -4.26%, CC(=O)c1nnn(-c2nc(C#N)nc(N3CCOCC3)n2)c1C 4.76%, O=C(COC(=O)CNS(=O)(=O)c1ccc(F)c(F)c1F)Nc1ccc(OC(F)F)cc1 -11.4%, N#Cc1nc(-c2cccs2)oc1N1CCOCC1 -30.8%, CC(C)(C)OC(=O)Cc1nnc(CNC(=O)c2ccccc2)s1 -0.719%
